Results from PubChem BioAssay (EPA / NIEHS).
Inconclusive results are not listed. Active and inactive are the calls of the source. The calls were made as follows, unless noted: active = hit-call score of the fitted dose curve at least 0.9, where 1 is the maximum; inactive = score below 0.9.

Test: CCTE_Shafer_MEA_acute_spike_number: CCTE's Neural Acute Assay for Total Number of Spikes, Shafer Lab (AID 2284008);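 as to AC50: curve fitted for decrease in spike count so AC50 reflects inhibitors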
Summary of the method: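 Total spike count from 40 min recordings before and during compound exposure (0.03-40 uM), given as per-well percent change. Cortical cultures from rat, DIV 13 or 15, 37 C; adaptive detection threshold 8x rms noise.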

| SMILES | outcome | AC50 |
| --- | --- | --- |
| CC(C)C(=O)OCCc1ccccc1 | inactive |  |
| Nc1cccc(N)n1 |  | 5.05 nM (active) |
| Nc1nc(N)nc(-c2ccccc2)n1 | inactive |  |
| CCCCCCCCCCCC(=O)N(C)CC(=O)O | inactive |  |
| c1ccc(Nc2cccc3ccccc23)cc1 |  | 1080 nM (active) |

Test: CCTE_Harrill_HTTr_Viability_MCF7: CCTE's 6-hour Cell Viability Assessment for the High-Throughput Transcriptomics (HTTr) Platform, in MCF-7 cells cultured in DMEM + 10% fetal bovine serum, Harrill Lab (AID 2284010)
Summary of the method: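 Cells were dosed with chemicals in an eight-point dilution series, imaged 6 hours later for propidium iodide uptake, and the endpoint was analyzed by bidirectional fitting against DMSO as negative control.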

| SMILES | outcome | AC50 |
| --- | --- | --- |
| Clc1cc(Cl)c(Cl)c(Cl)c1Cl | inactive |  |
| Cn1ccnc1 | inactive |  |
| CC(C)=CCl | inactive |  |
| Oc1c(Cl)cc(Cl)c(Cl)c1Cl | inactive |  |
| N=C1C=CC(=C(c2ccc(N)cc2)c2ccc(N)cc2)C=C1 |  | 1060 nM (active) |
| O=C(Oc1ccccc1)c1ccccc1O | inactive |  |
| O=C(O)C1CCC(C(=O)O)CC1 (stereo not given) | inactive |  |
| CC1=CCC(C(C)C)C=C1 (stereo not given) | inactive |  |
| Nc1ccc(C(=O)O)cc1 | inactive |  |
| CCCCCC(=O)OCC | inactive |  |
| CC(=O)OC/C=C(/C)CCC=C(C)C | inactive |  |
| CC12CCC(CC1)C(C)(C)O2 | inactive |  |
| CCCCCCCCCCCCC | inactive |  |
| CCC(C)C(=O)OC (stereo not given) | inactive |  |
| Cc1ccc([N+](=O)[O-])cc1N | inactive |  |
| CC(=O)CC(=O)Nc1ccccc1C | inactive |  |
| CCCCCCCC(=O)OCC(COC(=O)CCCCCCC)OC(=O)CCCCCCC | inactive |  |
| CCOC(=O)/C=C\C(=O)OCC | inactive |  |
| CCCCOCC(C)O (stereo not given) | inactive |  |
| NNS(=O)(=O)c1ccc(Oc2ccc(S(=O)(=O)NN)cc2)cc1 | inactive |  |
| Cc1c[nH]c(=O)[nH]c1=O | inactive |  |
| CCCCOCCOC(=O)COc1ccc(Cl)cc1Cl | inactive |  |
| C1CCSC1 | inactive |  |
| CC(=O)c1ccccc1O | inactive |  |
| COC(Cc1ccccc1)OC | inactive |  |
| CC1CCC(=O)C1=O (stereo not given) | inactive |  |
| C=Cc1ccc(OC(C)=O)cc1 | inactive |  |
| CCCCCCO | inactive |  |
| CC(C)CO | inactive |  |
| CCOC(=O)C1=NN(c2ccc(Cl)cc2Cl)C(C)(C(=O)OCC)C1 (stereo not given) | inactive |  |

Test: CCTE_Harrill_HTTr_Apoptosis_MCF7: CCTE's 6-hour Apoptosis Assessment for the High-Throughput Transcriptomics (HTTr) Platform, in MCF-7 cells cultured in DMEM + 10% fetal bovine serum, Harrill Lab (AID 2284011)
Summary of the method: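 High-content imaging of CellEvent Caspase 3/7 Green signal follows a six-hour exposure, with eight concentrations per chemical. MCF-7 cells grown in DMEM plus 10% fetal bovine serum; activity fitted in both directions against DMSO.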

| SMILES | outcome |
| --- | --- |
| Clc1cc(Cl)c(Cl)c(Cl)c1Cl | inactive |
| Cn1ccnc1 | inactive |
| CC(C)=CCl | inactive |
| Oc1c(Cl)cc(Cl)c(Cl)c1Cl | inactive |
| N=C1C=CC(=C(c2ccc(N)cc2)c2ccc(N)cc2)C=C1 | inactive |
| O=C(Oc1ccccc1)c1ccccc1O | inactive |
| O=C(O)C1CCC(C(=O)O)CC1 (stereo not given) | inactive |
| CC1=CCC(C(C)C)C=C1 (stereo not given) | inactive |
| Nc1ccc(C(=O)O)cc1 | inactive |
| CCCCCC(=O)OCC | inactive |
| CC(=O)OC/C=C(/C)CCC=C(C)C | inactive |
| CC12CCC(CC1)C(C)(C)O2 | inactive |
| CCCCCCCCCCCCC | inactive |
| CCC(C)C(=O)OC (stereo not given) | inactive |
| Cc1ccc([N+](=O)[O-])cc1N | inactive |
| CC(=O)CC(=O)Nc1ccccc1C | inactive |
| CCCCCCCC(=O)OCC(COC(=O)CCCCCCC)OC(=O)CCCCCCC | inactive |
| CCOC(=O)/C=C\C(=O)OCC | inactive |
| CCCCOCC(C)O (stereo not given) | inactive |
| NNS(=O)(=O)c1ccc(Oc2ccc(S(=O)(=O)NN)cc2)cc1 | inactive |
| Cc1c[nH]c(=O)[nH]c1=O | inactive |
| CCCCOCCOC(=O)COc1ccc(Cl)cc1Cl | inactive |
| C1CCSC1 | inactive |
| CC(=O)c1ccccc1O | inactive |
| COC(Cc1ccccc1)OC | inactive |
| CC1CCC(=O)C1=O (stereo not given) | inactive |
| C=Cc1ccc(OC(C)=O)cc1 | inactive |
| CCCCCCO | inactive |
| CC(C)CO | inactive |
| CCOC(=O)C1=NN(c2ccc(Cl)cc2Cl)C(C)(C(=O)OCC)C1 (stereo not given) | inactive |

Test: CCTE_Harrill_HTTr_CellCount_MCF7: CCTE's Cell Proliferation Assessment for the High-Throughput Transcriptomics (HTTr) Platform, Harrill Lab (AID 2284012; active = hit-call score of the fitted dose curve at least 0.9, where 1 is the maximum;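 also: count of Hoechst-stained nuclei per well by high-content imaging in MCF-7 cells; cells exposed to compound for six hours; intended direction is loss of nuclei count meaning fewer cells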)
Summary of the method: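 Chemicals in eight-point dilution series are added to MCF-7 cells for six hours, nuclei are stained with Hoechst and imaged, and per-well nuclei counts are fitted in both directions relative to DMSO controls.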

| SMILES | outcome |
| --- | --- |
| O=C(Oc1ccccc1)c1ccccc1O | inactive |
| CC1=CCC(C(C)C)C=C1 (stereo not given) | inactive |
| CCC(C)C(=O)OC (stereo not given) | inactive |
| CCCCOCC(C)O (stereo not given) | inactive |
| CC(=O)c1ccccc1O | inactive |

Test: CCTE_Shafer_MEA_acute_burst_number: CCTE's Neural Acute Assay for Single-Electrode Bursts, Shafer Lab (AID 2284013)
Summary of the method: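 Primary rat cortical neurons on 16-electrode MEA wells, treated on DIV 13 or 15 with compound at 0.03-40 uM. Single-electrode burst count from 40-min recordings at 37 C before and after exposure; percent change from baseline per well, DMSO negative control.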

| SMILES | outcome | AC50 |
| --- | --- | --- |
| CC(C)C(=O)OCCc1ccccc1 | inactive |  |
| Nc1cccc(N)n1 |  | 3 nM (active) |
| Nc1nc(N)nc(-c2ccccc2)n1 | inactive |  |
| CCCCCCCCCCCC(=O)N(C)CC(=O)O | inactive |  |
| c1ccc(Nc2cccc3ccccc23)cc1 |  | 1250 nM (active) |

Test: CCTE_Shafer_MEA_acute_burst_duration_mean: CCTE's Neural Acute Assay for Mean Burst Duration, Shafer Lab (AID 2284014);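 also: hits are decreases in mean burst duration relative to DMSO controls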
Summary of the method: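 Rat primary cortical neurons on 48-well MEA, treated at DIV 13 or 15 with 0.03-40 uM in at least 3 wells. Value is percent change in mean burst duration, comparing 40 min recordings at 37 C before and during exposure.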

| SMILES | outcome | AC50 |
| --- | --- | --- |
| CC(C)C(=O)OCCc1ccccc1 | inactive |  |
| Nc1cccc(N)n1 | inactive |  |
| Nc1nc(N)nc(-c2ccccc2)n1 | inactive |  |
| CCCCCCCCCCCC(=O)N(C)CC(=O)O | inactive |  |
| c1ccc(Nc2cccc3ccccc23)cc1 |  | 15000 nM (active) |

Test: CCTE_Shafer_MEA_acute_per_burst_spike_number_mean: CCTE's Neural Acute Assay for Average Number of Spikes Per Burst, Shafer Lab (AID 2284015);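 also: hits are decreases in mean spikes per burst versus baseline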
Summary of the method: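 Percent change in mean spikes per single-electrode burst is compared between a 40 min baseline and a 40 min recording with compound (0.03-40 uM). Cultures were rat cortical neurons on MEA plates at DIV 13 or 15, recorded at 37 C, with DMSO as the negative control.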

| SMILES | outcome | AC50 |
| --- | --- | --- |
| CC(C)C(=O)OCCc1ccccc1 | inactive |  |
| Nc1cccc(N)n1 |  | 15.4 nM (active) |
| Nc1nc(N)nc(-c2ccccc2)n1 | inactive |  |
| CCCCCCCCCCCC(=O)N(C)CC(=O)O |  | 2900 nM (active) |
| c1ccc(Nc2cccc3ccccc23)cc1 |  | 5600 nM (active) |

Test: CCTE_Shafer_MEA_acute_interburst_interval_mean: CCTE's Neural Acute Assay for Mean Interburst Interval, Shafer Lab (AID 2284016);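 also: percent change of mean interburst interval versus each well's own pre-dose baseline; curves fitted for decrease in interburst interval relative to DMSO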
Summary of the method: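 Percent change in mean single-electrode interburst interval was calculated per well from 40 min recordings before and after compound (0.03-40 uM). Recordings were made at 37 C on rat cortical cultures at DIV 13 or 15, with spikes detected at 8x rms threshold.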

| SMILES | outcome | AC50 |
| --- | --- | --- |
| CC(C)C(=O)OCCc1ccccc1 | inactive |  |
| Nc1cccc(N)n1 | inactive |  |
| Nc1nc(N)nc(-c2ccccc2)n1 | inactive |  |
| CCCCCCCCCCCC(=O)N(C)CC(=O)O |  | 22800 nM (active) |
| c1ccc(Nc2cccc3ccccc23)cc1 |  | 11700 nM (active) |

Test: CCTE_Shafer_MEA_acute_burst_percentage_mean: CCTE's Neural Acute Assay for Percentage of Spikes in a Burst, Shafer Lab (AID 2284017);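 as to AC50: curve fitted for loss of signal so potency reflects decreased burst percentage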
Summary of the method: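 Well-level mean burst percentage from a 40-min recording after compound (0.03-40 uM) expressed as percent change from a 40-min baseline at 37C. Cultures: primary rat cortical neurons on MEA, dosed on DIV 13 or 15; fitted downward relative to DMSO.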

| SMILES | outcome | AC50 |
| --- | --- | --- |
| CC(C)C(=O)OCCc1ccccc1 | inactive |  |
| Nc1cccc(N)n1 |  | 3 nM (active) |
| Nc1nc(N)nc(-c2ccccc2)n1 | inactive |  |
| CCCCCCCCCCCC(=O)N(C)CC(=O)O |  | 20200 nM (active) |
| c1ccc(Nc2cccc3ccccc23)cc1 |  | 4860 nM (active) |
